This passage reports Potency, max activation and activity change, negative = cytotoxicity results from PubChem BioAssay (Tox21).

Values joined by “and” are separate entries in the source; they are usually repeats but may differ in a detail not shown here. Identical values can stand only once. Inconclusive results are not listed. Some compounds were tested as several samples or in several runs, with calls that do not always agree. Active and inactive are the calls of the source. Calls follow the shape of the dose curve; as a rule, active = well fitted curve in the direction sought with a large enough effect in the repeat runs; inconclusive = weak or mixed curves; inactive = no such curve, though single readings can be large; an effect the other way counts as inactive or inconclusive.

Experiment [1] can be described thus: Human pregnane X receptor (PXR) small molecule agonists, qHTS cell viability counter screen (AID 1346977). Also: nearly all actives have a fitted effect of over 50% in size. The method in brief:
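Viability counter screen: CellTiter-Fluor signal in PXR-Luc HepG2 cells, 24hr compound exposure, 37C, 5% CO2.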
For orientation: qHTS replaces the single test concentration by a dilution series.

A short description of experiment [2]: Caspase-3/7 induction in HepG2 cells by small molecules, qHTS assay (AID 1346978). Also: nearly all actives have a fitted effect of over 15% in size. The method in brief: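 Wild-type HepG2 cells (2,000/well) were settled 5 h at 37 C, 5% CO2, then exposed to compounds in DMSO for 17 h. Caspase-3/7 activity was read by luminescence 30 min after adding Caspase-Glo 3/7 reagent at room temperature.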
A short description of experiment [3]: Caspase-3/7 induction in CHO-K1 cells by small molecules, qHTS cell viability counter screen (AID 1346979). Also: nearly all actives have a fitted effect of over 35% in size. Also: potency is read from the fitted curve at half-maximal effect. The method in brief: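 Viability readout by fluorescence (CellTiter-Fluor) on wild-type CHO-K1 cells exposed for 16hr at 37C and 5% CO2 to compounds delivered in DMSO; reagent incubated 1hr before reading.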
Experiment [4] in a line: Caspase-3/7 induction in CHO-K1 cells by small molecules, qHTS assay (AID 1346980). Also: nearly all actives have a fitted effect of over 15% in size. The gist of the method:
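Wild-type cells were seeded at 1,500 per well and settled 5 hr at 37 C, 5% CO2, then exposed to DMSO-dissolved compounds for 17 hr. Caspase-Glo 3/7 reagent was added, and luminescence was read after 30min at room temperature.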

The nature of experiment [5]: Caspase-3/7 induction in HepG2 cells by small molecules, qHTS cell viability counter screen (AID 1346981). Also: nearly all actives have a fitted effect of over 30% in size. Also: potency is read from the fitted curve at half-maximal effect. As to activity change, negative = cytotoxicity: series mostly up to about 92 µM. The method in brief:
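Cell viability is measured as a cytotoxicity counter screen alongside the Caspase-Glo 3/7 readout in identical wells. Wild-type HepG2 cells are treated with test compounds for 16 hr at 37 C before CellTiter-Fluor addition and a 1-hr incubation.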

Experiment [6] addresses Nuclear receptor subfamily 1 group I member 2 (Homo sapiens) (UniProt O75469). The experiment in a line: Human pregnane X receptor (PXR) small molecule agonists, qHTS assay (AID 1346982). Also: nearly all actives have a fitted effect of over 35% in size. Also: potency is read from the fitted curve at half-maximal effect. The method in brief: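 Cells: HepG2 stably carrying PXR-Luc. Medium held 5% charcoal-stripped FBS. Compounds in DMSO added after 5 hr plating, incubated 24 hr, then luminescence quantified with ONE-Glo.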

Experiment [7] deals with Nuclear receptor subfamily 1 group I member 2 (Rattus norvegicus) (UniProt Q9R1A7). Nature of the experiment: Rat pregnane X receptor (rPXR) activation by small molecules, qHTS assay (AID 1346983). Also: nearly all actives have a fitted effect of over 20% in size. Conditions: rPXR luciferase reporter cells, One-Glo luminescence, 24 h; max activation: stronger effect = higher value. The gist of the method: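 Cell-based rPXR luciferase reporter assay, 2,000 cells per well, rested 5hr at 37 C before compound addition in DMSO, then 24 hr at 37 C. One-Glo reagent was added and luminescence read after 30 min at room temperature.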
Sequence of Nuclear receptor subfamily 1 group I member 2 (Rattus norvegicus) (Q9R1A7 whole entry, looked up): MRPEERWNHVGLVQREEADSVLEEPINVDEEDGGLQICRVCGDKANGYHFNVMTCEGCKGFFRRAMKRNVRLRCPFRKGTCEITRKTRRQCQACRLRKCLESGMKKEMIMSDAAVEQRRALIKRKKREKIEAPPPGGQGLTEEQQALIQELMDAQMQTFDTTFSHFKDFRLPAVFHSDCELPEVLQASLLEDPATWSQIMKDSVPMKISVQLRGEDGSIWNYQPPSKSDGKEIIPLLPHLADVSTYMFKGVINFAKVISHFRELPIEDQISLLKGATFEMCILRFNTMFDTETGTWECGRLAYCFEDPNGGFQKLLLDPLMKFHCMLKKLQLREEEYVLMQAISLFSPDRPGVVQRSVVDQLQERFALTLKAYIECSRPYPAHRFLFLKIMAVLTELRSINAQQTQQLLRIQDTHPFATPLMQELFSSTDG

For experiment [8], the target named is Nuclear receptor subfamily 1 group I member 2 (Homo sapiens) (UniProt O75469). Nature of the experiment: CYP3A4 induction through human pregnane X receptor (PXR) by small molecules, qHTS assay (AID 1346984). Also: nearly all actives have a fitted effect of over 40% in size. Also: potency is read from the fitted curve at half-maximal effect. The method in brief:
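Quantitative HTS in DPX-2 cells, i.e. HepG2 transfected with PXR response element and CYP3A4-promoter luciferase. Compounds in DMSO incubated 24hr at 37C; then P450-Glo CYP3A4 substrate, 3uM final, 3hr; One-Glo luminescence.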

For experiment [9] the target is unchanged. The experiment in a line: Human pregnane X receptor (PXR) activation by small molecules, qHTS assay (AID 1346985). Also: nearly all actives have a fitted effect of over 40% in size. Also: potency is read from the fitted curve at half-maximal effect. The gist of the method:
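DPX-2 cells (HepG2 co-transfected with a PXR response element and a CYP3A4-promoter luciferase construct) were seeded at 2,000 per well, rested 5 hr at 37C, then exposed to DMSO-dissolved compounds for 24 hr. Activation was read as luciferase luminescence.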

In experiment [10] the target is Cytochrome P450 2C19 (Homo sapiens) (UniProt P33261). The experiment in a line: Cytochrome P450 Family 2 Subfamily C Member 19 (CYP2C19) small molecule antagonists: luciferase reporter qHTS assay (AID 1671197). Also: nearly all actives have a fitted effect of over 65% in size. Also: potency is read from the fitted curve at half-maximal effect. The method in brief:
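CYP2C19 P450-Glo, 1536-well qHTS. Cpd + enzyme/proluciferin substrate 10 min RT; + NADPH regen, 37C 1 h; stop with luciferin detection reagent, 20 min RT, luminescence (RLU). Pos ctrl ketoconazole.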
For orientation: A reporter such as luciferase makes a cellular process visible.

For experiment [11], the target named is Cytochrome P450 2C9 (Homo sapiens) (UniProt P11712). Nature of the experiment: Cytochrome P450 Family 2 Subfamily C Member 9 (CYP2C9) small molecule antagonists: luciferase reporter qHTS assay (AID 1671198). Also: nearly all actives have a fitted effect of over 50% in size. Also: potency is read from the fitted curve at half-maximal effect. The gist of the method:
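CYP2C9 activity was measured with a P450-Glo proluciferin substrate. Enzyme–substrate mix was held with compound for 10 min at room temperature, then NADPH regeneration solution was added for 1 h at 37C. Luciferin product was read as luminescence.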

The target of experiment [12] is Cytochrome P450 1A2 (Homo sapiens) (UniProt P05177). The experiment in a line: Cytochrome P450 Family 1 Subfamily A Member 2 (CYP1A2) small molecule antagonists: luciferase reporter qHTS assay (AID 1671199). Also: nearly all actives have a fitted effect of over 50% in size. Also: potency is read from the fitted curve at half-maximal effect. The method in brief: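 Compounds were incubated with CYP1A2 and a luminogenic proluciferin substrate for 10 min at room temperature before the reaction was started with NADPH regeneration solution. After 1 h, detection reagent was added and light output, proportional to CYP activity, was recorded.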
Sequence of Cytochrome P450 1A2 (Homo sapiens) (P05177 whole entry, looked up): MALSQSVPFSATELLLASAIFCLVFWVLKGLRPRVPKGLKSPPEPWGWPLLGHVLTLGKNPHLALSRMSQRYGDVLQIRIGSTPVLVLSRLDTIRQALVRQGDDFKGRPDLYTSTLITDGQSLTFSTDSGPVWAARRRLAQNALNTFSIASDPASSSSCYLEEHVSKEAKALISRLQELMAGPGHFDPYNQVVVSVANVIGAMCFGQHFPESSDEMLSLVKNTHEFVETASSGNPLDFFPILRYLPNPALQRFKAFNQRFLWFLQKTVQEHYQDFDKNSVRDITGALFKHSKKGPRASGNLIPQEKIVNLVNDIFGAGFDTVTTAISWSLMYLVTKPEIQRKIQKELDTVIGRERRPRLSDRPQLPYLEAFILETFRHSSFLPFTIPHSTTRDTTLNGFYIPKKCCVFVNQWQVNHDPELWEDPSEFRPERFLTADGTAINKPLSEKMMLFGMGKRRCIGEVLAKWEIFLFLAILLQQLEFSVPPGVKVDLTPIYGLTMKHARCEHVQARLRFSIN

For experiment [13], the target named is Voltage-gated inwardly rectifying potassium channel KCNH2 (Homo sapiens) (UniProt Q12809). The experiment in a line: Human Ether-a-go-go-Related Gene (hERG) channel small molecule antagonists: fluorescence cell-based qHTS assay (AID 1671200). Also: nearly all actives have a fitted effect of over 50% in size. Also: potency is read from the fitted curve at half-maximal effect. The method in brief: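 Thallium served as the potassium surrogate; its influx into dye-loaded U2OS cells carrying the channel was measured by fluorescence over 2 min.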
Sequence of Voltage-gated inwardly rectifying potassium channel KCNH2 (Homo sapiens) (Q12809 whole entry, looked up): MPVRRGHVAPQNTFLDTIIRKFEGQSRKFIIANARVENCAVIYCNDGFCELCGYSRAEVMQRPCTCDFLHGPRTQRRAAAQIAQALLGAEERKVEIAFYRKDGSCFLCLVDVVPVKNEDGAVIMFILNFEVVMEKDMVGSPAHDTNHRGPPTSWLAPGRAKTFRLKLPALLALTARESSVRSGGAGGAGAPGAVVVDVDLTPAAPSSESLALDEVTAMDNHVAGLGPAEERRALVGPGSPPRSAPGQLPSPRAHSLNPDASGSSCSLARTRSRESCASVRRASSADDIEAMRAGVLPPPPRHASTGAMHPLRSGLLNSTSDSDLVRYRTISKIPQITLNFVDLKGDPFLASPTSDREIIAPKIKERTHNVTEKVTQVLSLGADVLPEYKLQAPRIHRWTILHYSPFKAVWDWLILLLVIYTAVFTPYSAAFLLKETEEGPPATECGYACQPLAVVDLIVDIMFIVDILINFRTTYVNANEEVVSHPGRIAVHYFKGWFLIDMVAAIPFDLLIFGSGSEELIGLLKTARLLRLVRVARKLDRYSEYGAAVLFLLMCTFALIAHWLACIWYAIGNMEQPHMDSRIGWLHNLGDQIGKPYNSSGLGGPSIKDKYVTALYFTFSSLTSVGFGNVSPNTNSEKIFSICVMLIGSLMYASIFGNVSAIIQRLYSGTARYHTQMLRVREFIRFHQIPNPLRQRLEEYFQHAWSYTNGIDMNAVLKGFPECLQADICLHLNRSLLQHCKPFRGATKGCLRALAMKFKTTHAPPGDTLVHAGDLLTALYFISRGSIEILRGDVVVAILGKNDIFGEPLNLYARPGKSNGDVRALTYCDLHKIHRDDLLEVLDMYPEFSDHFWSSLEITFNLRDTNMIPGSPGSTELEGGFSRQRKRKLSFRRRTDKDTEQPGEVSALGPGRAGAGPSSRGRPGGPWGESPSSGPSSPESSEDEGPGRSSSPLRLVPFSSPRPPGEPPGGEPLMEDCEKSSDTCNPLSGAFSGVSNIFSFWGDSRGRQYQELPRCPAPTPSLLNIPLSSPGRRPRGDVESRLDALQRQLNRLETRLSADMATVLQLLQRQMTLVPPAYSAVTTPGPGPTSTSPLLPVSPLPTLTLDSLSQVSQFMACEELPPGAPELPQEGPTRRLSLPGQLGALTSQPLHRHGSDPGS
Background: The hERG channel carries a current that helps repolarise heart muscle cells.

The target in experiment [14] is Cytochrome P450 3A4 (Homo sapiens) (UniProt P08684). The experiment in a line: Cytochrome P450 Family 3 Subfamily A Member 4 (CYP3A4) small molecule antagonists: luciferase reporter qHTS assay (AID 1671201). Also: nearly all actives have a fitted effect of over 50% in size. Also: potency is read from the fitted curve at half-maximal effect. The method in brief:
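Relative luminescence units after 20 min with luciferin detection reagent served as read-out. Beforehand, CYP3A4 turned over a proluciferin substrate for 1 h at room temperature with NADPH regeneration, following 10 min compound preincubation.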

In experiment [15] the target is Cytochrome P450 2D6 (Homo sapiens) (UniProt P10635). The experiment in a line: Cytochrome P450 Family 2 Subfamily D Member 6 (CYP2D6) small molecule antagonists: luciferase reporter qHTS assay (AID 1671196). Also: nearly all actives have a fitted effect of over 50% in size. Also: potency is read from the fitted curve at half-maximal effect. The gist of the method: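 Enzyme and proluciferin substrate were first combined with test chemical for 10 min at room temperature. Adding NADPH regeneration solution started a 1 h reaction, stopped with luciferin detection reagent and read by luminescence 20 min later.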
Sequence of Cytochrome P450 2D6 (Homo sapiens) (P10635 whole entry, looked up): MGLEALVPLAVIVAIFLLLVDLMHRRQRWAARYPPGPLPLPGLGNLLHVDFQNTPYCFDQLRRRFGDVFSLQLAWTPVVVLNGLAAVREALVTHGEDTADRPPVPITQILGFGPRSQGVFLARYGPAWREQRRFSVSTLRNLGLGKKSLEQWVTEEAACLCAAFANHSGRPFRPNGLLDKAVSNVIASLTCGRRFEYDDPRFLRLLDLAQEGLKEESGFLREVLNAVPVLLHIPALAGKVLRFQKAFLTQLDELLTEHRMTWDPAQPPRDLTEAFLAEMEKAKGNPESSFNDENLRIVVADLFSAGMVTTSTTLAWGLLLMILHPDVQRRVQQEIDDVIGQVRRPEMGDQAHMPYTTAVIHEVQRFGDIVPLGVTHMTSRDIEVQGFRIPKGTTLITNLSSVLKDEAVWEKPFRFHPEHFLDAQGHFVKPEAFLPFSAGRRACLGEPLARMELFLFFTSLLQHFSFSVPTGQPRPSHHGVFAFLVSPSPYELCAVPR
% is scaled to controls: 0 for no effect and ±100 for the full control effect.

Sequence of Cytochrome P450 3A4 (Homo sapiens) (P08684 whole entry, looked up): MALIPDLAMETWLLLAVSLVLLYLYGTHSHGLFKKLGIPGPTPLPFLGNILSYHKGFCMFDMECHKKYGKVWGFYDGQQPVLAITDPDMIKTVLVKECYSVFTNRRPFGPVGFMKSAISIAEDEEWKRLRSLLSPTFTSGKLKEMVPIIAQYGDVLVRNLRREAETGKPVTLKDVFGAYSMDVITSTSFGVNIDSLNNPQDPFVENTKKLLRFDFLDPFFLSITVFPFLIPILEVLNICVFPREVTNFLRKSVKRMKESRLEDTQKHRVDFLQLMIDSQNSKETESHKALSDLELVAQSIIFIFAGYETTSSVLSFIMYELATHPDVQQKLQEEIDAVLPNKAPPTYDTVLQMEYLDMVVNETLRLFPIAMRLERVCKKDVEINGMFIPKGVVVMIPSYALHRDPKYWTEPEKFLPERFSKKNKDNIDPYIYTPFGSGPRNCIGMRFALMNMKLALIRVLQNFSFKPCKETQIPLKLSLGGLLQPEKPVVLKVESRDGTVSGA
Sequence of Cytochrome P450 2C19 (Homo sapiens) (P33261 whole entry, looked up): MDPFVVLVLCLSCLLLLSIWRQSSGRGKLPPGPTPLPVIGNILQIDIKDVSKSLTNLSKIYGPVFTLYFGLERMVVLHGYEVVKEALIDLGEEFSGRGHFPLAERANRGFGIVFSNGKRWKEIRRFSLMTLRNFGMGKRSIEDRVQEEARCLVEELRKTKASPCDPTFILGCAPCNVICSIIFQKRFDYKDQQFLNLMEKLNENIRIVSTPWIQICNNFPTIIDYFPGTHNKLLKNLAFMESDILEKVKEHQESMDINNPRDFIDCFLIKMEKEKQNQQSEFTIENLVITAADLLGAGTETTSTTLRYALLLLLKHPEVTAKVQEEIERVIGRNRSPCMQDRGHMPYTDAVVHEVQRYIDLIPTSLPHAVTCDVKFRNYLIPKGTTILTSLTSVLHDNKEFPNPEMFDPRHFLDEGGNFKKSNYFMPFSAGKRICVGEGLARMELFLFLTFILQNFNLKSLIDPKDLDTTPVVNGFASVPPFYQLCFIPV
Sequence of Nuclear receptor subfamily 1 group I member 2 (Homo sapiens) (O75469 whole entry, looked up): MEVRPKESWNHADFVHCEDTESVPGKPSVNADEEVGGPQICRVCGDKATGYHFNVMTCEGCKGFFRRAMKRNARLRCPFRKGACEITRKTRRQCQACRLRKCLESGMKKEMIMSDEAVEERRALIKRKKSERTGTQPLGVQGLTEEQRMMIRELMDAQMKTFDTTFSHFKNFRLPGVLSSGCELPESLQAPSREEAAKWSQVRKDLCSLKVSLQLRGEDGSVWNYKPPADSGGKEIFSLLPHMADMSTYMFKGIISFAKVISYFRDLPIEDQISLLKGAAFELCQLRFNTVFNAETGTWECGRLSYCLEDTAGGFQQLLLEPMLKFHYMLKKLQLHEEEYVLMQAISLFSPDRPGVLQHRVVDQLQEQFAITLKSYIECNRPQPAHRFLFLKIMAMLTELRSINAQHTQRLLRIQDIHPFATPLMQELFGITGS
Sequence of Cytochrome P450 2C9 (Homo sapiens) (P11712 whole entry, looked up): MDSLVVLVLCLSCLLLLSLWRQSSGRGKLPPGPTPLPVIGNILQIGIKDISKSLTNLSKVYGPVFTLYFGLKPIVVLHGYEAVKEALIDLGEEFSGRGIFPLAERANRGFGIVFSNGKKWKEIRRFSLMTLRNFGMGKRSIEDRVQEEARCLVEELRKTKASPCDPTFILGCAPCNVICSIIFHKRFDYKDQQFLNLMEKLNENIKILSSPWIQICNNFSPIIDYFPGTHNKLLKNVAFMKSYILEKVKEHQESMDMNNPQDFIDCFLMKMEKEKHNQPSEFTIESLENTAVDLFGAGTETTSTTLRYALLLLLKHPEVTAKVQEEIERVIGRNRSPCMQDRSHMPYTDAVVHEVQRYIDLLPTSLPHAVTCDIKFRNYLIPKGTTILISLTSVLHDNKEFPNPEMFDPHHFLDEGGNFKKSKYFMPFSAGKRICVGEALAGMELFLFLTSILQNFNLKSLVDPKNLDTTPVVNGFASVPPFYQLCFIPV

For the compound `CCCCCCCCCCC(CO)CCCCCCCC` (configuration not stated), the Potency entry in experiment [1], in experiment [2], in experiment [3], in [4], in experiment [5] and in experiment [6] was “inactive” throughout. Further, the Potency entry in experiment [8], in [9], in experiment [10], in experiment [11], in experiment [12] and in experiment [13] was “inactive” throughout. For the same compound, the Potency entry in experiment [14] is “inactive”. Besides, the max activation in experiment [7] is -1.75% (inactive).

In the case of `Brc1nc2ccccc2s1`, the Potency entry in experiment [1], in experiment [2], in [3], in [4], in [5] and in experiment [15] was “inactive” each time. The Potency result in experiment [11], in experiment [13] and in experiment [14] was “inactive” in each case. Moreover, the Potency is 60.9 µM (active) in experiment [6]; 35.5 µM (active) and inactive in experiment [10]; 31.6 µM (active) and 14.2 µM (active) in [12].

Regarding `C=C[Si](OCCOC)(OCCOC)OCCOC`, the Potency entry in [1], in experiment [2], in [3], in experiment [4], in [5] and in experiment [6] was “inactive” in each case. The Potency entry in [10], in [11], in experiment [12] and in experiment [13] was “inactive” throughout. For the same compound, the Potency in [15] is 28.4 µM (active) and inactive; in [14] it was 20.1 µM (active) and 31.7 µM (active).

Take `IC(I)I`: the Potency entry in experiment [1], in [2], in experiment [3], in experiment [4], in [5] and in experiment [6] was “inactive” each time. Moreover, the Potency result in experiment [9] and in [13] was “inactive” each time. For the same compound, the max activation in experiment [7] is -1.04% (inactive). Besides, the Potency in [10] was 39.9 µM (active) and 89.4 µM (active); in [11], 35.5 µM (active) and 63.3 µM (active); in experiment [12] it was 25.2 µM (active).

Take `c1ccc2c(c1)ccc1cc3c(ccc4ccccc43)cc12`: the Potency entry in [1], in experiment [2], in experiment [3], in experiment [4], in experiment [5] and in experiment [15] was “inactive” in each case. The Potency entry in [10], in experiment [11], in [13] and in experiment [14] was “inactive” throughout. In addition, the Potency in experiment [6] is 3.03 µM (active) and 1.71 µM (active); in experiment [12], 24.9 µM (active).

In the case of `C=CCCCCCCCCCC`, the Potency result in experiment [1], in experiment [2], in experiment [3], in experiment [4], in [5] and in [6] was “inactive” each time. For the same compound, the Potency entry in [15], in experiment [10], in [11], in experiment [12], in experiment [13] and in experiment [14] was “inactive” each time.

For `O=C1CCc2ccccc2O1`, the Potency entry in experiment [1], in experiment [2], in experiment [3], in experiment [4], in experiment [5] and in experiment [6] was “inactive” in each case. Moreover, the Potency result in [15], in experiment [11], in [12], in [13] and in [14] was “inactive” throughout. The Potency in experiment [10] is 31.9 µM (active) and inactive.

In the case of `Nc1cc(Cl)c(N)c(Cl)c1`, the Potency entry in experiment [1], in experiment [2], in experiment [3], in experiment [4], in experiment [5] and in experiment [13] was “inactive” in each case. The Potency in [6] was 68 µM (active) and 54.5 µM (active); in experiment [15] it was 25 µM (active); in experiment [10], 8.86 µM (active) and 71 µM (active); in experiment [11] it was 15.8 µM (active) and 39.9 µM (active); in [12], 15.8 µM (active) and 35.6 µM (active); in [14], 3.14 µM (active) and 17.8 µM (active).

As to `COc1cc([C@H]2Oc3cc([C@H]4Oc5cc(O)cc(O)c5C(=O)[C@@H]4O)ccc3O[C@@H]2CO)ccc1O`, the Potency entry in [1], in experiment [2], in [4], in [8], in experiment [9] and in experiment [10] was “inactive” in each case. Also, the Potency result in [13] was “inactive”. The Potency was 60.9 µM (active) and inactive in [3]; 60.9 µM (active) and inactive in experiment [5]; 60.9 µM (active) and inactive in experiment [6]; 10 µM (active) and 8.71 µM (active) in experiment [11]; 35.5 µM (active) and inactive in experiment [12]. For the same compound, the max activation in [7] is -6.88% (inactive).

As for `CC[C@]12CCCN3CCc4c(n(c5ccccc45)[C@@](O)(C(=O)OC)C1)[C@@H]32`, the Potency entry in [1], in [2], in [3], in [4], in [5] and in experiment [11] was “inactive” throughout. Moreover, the Potency entry in experiment [12] is “inactive”. For the same compound, the Potency in [6] is 30.6 µM (active) and 9.44 µM (active); in experiment [8], 12.6 µM (active); in [9], 14.1 µM (active); in [10], 71 µM (active) and inactive; in [13] it was 692 nM (active) and 1.69 µM (active). The max activation in experiment [7] was 1.48% (inactive).

Turning to `CCCN1C=CN(C)C1`, the Potency entry in experiment [1], in [2], in experiment [3], in experiment [4], in [5] and in [6] was “inactive” in each case. In addition, the Potency result in experiment [15], in experiment [10], in experiment [11], in experiment [12], in [13] and in experiment [14] was “inactive” in each case.

For the compound `CNC[C@H](O)c1ccc(O)c(O)c1`, the Potency result in experiment [1], in experiment [2], in experiment [4], in experiment [6], in experiment [8] and in [9] was “inactive” each time. Also, the Potency result in [13] is “inactive”. The activity change, negative = cytotoxicity in experiment [3] is 0.265% [at 19 µM] (inactive); in experiment [5] it was -0.0374% [at 19 µM] (inactive). The max activation in experiment [7] is 1.67% (inactive).

`CCCCCCCC/C=C\CCCCCCCC(=O)O`: the Potency result in experiment [1], in experiment [2], in experiment [3], in [4], in [5] and in experiment [6] was “inactive” throughout. Also, the Potency result in [8], in [9], in experiment [11], in [12], in experiment [13] and in [14] was “inactive” each time. Moreover, in experiment [7], the max activation is -0.693% (inactive). Further, the Potency in experiment [10] was 71.4 µM (active) and inactive.

Turning to `Nc1cc([N+](=O)[O-])ccc1C(=O)O`, the Potency result in [1], in [2], in [3], in experiment [4], in experiment [5] and in experiment [6] was “inactive” in each case. In addition, the Potency entry in experiment [15], in experiment [10], in [11], in experiment [12], in experiment [13] and in experiment [14] was “inactive” in each case.
